High-throughput results from PubChem BioAssay.
Only some compounds are listed: those with a hit (about 2.4% of all), similar ones and a draw of the others.
M1 ag – human M1 muscarinic receptor agonism; CHO-K1 hM1, Fluo-8 calcium fluorescence, agonist mode; 0% DMSO, 100% acetylcholine EC100; activation, % at 3 µM; 0.33% of 360,000 active;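 active = activation above the run's mean compound activation plus 3 SD, cut at about 16% in these data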;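 note: peak over basal fluorescence ratio within a 140 s kinetic read after compound addition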
Target sequence (P11229 whole entry, looked up): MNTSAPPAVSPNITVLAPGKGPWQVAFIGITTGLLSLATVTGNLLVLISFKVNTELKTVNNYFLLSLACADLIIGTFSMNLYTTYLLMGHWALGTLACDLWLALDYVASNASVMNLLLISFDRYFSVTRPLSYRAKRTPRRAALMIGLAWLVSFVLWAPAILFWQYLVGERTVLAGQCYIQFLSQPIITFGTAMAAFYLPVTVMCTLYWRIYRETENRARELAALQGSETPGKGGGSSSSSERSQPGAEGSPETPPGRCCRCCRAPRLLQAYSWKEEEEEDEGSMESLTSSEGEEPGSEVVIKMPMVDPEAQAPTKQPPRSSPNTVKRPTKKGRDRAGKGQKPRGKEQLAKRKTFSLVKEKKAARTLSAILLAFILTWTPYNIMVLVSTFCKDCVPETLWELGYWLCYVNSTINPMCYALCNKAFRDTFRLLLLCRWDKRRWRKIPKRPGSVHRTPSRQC
M1 PAM parental – M1 PAM counterscreen hit in parental CHO-K1 cells | activation, % at 3 µM | ATP EC20, Fluo-8 calcium fluorescence; 0% at ATP EC20, 100% at ATP max | 0.02% of 360,000 active;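 active = activation above the run cutoff, the mean activation of all test compounds plus 3 SD, cut at about 40% in these data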;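 note: peak over basal fluorescence ratio in a 140 s read after ATP addition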
CHO-K1 Ca ag – counter-screen for M1 agonists: effect in parental CHO-K1 cells; Fluo-8 calcium fluorescence; scaled to maximal ATP response, vehicle zero; activation, % at 3 µM; 0.48% of 360,000 active; AID 602248; in the data active = activation above about 15%;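 note: untransfected CHO-K1 host cells lacking M1 receptor as counterscreen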
M1 antag – blocks human M1 muscarinic receptor; CHO-K1 hM1, Fluo-8 calcium fluorescence, ACh EC80 antagonist; 1.3% of 360,000 active; P11229; inhibition, % at 3 µM;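 active = percent inhibition above its own plate's cutoff, namely the mean of that plate's compound wells plus 3 SD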;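 note: peak over basal fluorescence ratio during 140 s after agonist addition; 0% = ACh EC80 plus DMSO and 100% = DMSO alone without agonist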
CHO-K1 Ca antag – M1 antagonist counterscreen hit in parental CHO-K1 cells; ATP-induced calcium, Fluo-8 fluorescence; 0.6% of 360,000 active; inhibition, % at 3 µM;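 active = inhibition above a per-plate cutoff, the plate's mean sample inhibition plus 3 SD, cut at about 24% in these data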;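 note: 0% = DMSO plus EC80 ATP and 100% = DMSO alone without ATP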
CHRM1 PAM – potentiates human M1 receptor response to acetylcholine. 0.088% of 360,000 active. P11229. activation, % at 3 µM. CHO-K1 hM1, Fluo-8 calcium fluorescence, ACh EC20; 0% = ACh EC20, 100% = maximal ACh. AID 588819; in the data active = activation above about 19%, passing the limit was not always enough
* marks the source's active call; other numbers are inactive results; . = no result given.

SMILES	M1 ag	M1 PAM parental	CHO-K1 Ca ag	M1 antag	CHO-K1 Ca antag	CHRM1 PAM
COc1ccccc1-n1c(-c2ccccc2)c[n+]2c1CCc1ccccc1-2	-10	20	1	59*	-2	-26
CCN(CC(=O)Nc1ccc(NC(C)=O)cc1)C(=O)c1cc(-c2ccccc2Cl)nc2ccccc12	0	-5	8	41*	3	-16
CCCCNc1c(CC(C)C)nc2nc(C)cc(C)n12	.	-9	-1	.	25*	.
CC(=O)c1c(N2CCN(C)CC2)nc(=S)n(Cc2ccccc2)c1C	-10	19	1	-11	-6	0
Nc1c(N(CCC2=CCCCC2)C(=O)Cc2ccc(F)cc2)c(=O)[nH]c(=O)n1Cc1ccccc1	19*	7	6	10	-4	-4
CCC1CCCCN1C/C=C/c1ccccc1[N+](=O)[O-] (centres undefined)	-8	19	1	89*	-13	-20
Cc1ccc(/C=N/NC(=O)c2nnn(-c3nonc3N)c2CSc2ccc(Cl)cc2)o1	-3	-4	2	8	-12	-2
COc1ccc(CNC(=O)CN2C(=O)CSc3ccc(S(=O)(=O)N4CCOCC4)cc32)c(OC)c1	-7	-1	1	-6	-8	2
Cc1sc2ncnc(N3CCC(C(=O)NNC(=O)COc4ccccc4Cl)CC3)c2c1C	2	-7	13	32*	4	-18
COc1cccc(N(C(=O)c2snc(C(N)=O)c2N)C(C(=O)NCC2CCCO2)c2ccc(F)cc2)c1 (centres undefined)	-1	29	3	-15	-25	10
CCc1ccc(NC(=S)NC2CC3CCCC(C2)N3Cc2cccs2)cc1 (centres undefined)	1	-14	4	27*	6	-22
O=[N+]([O-])c1ccc(N2CCN(Cc3ccc4c(c3)OCO4)CC2)nc1	-4	22	5	-14	-13	1
CCN(CC)S(=O)(=O)c1cccc(NC(=O)/C=C/c2ccc([N+](=O)[O-])cc2)c1	-2	9	8	7	-4	-4
O=C(NCc1ccc2c(c1)OCO2)c1ccc(CN2CCc3ccccc3C2)cc1	-6	16	1	32*	-15	-20
O=C(CN1C(=O)S/C(=C\C=C\c2ccccc2)C1=O)Nc1ccccc1C(=O)O	-4	17	1	-17	-6	10
COC(=O)C(NC(=O)c1ccccc1C)(Nc1ncc(S(=O)(=O)c2ccc([N+](=O)[O-])cc2)s1)C(F)(F)F (centres undefined)	17*	16	7	2	4	4
O=C(CCN1CCN(C(c2ccccc2)c2ccccc2)CC1)N/N=C/c1ccc(O)cc1	-11	10	2	37*	-3	-27
CC(C)(C)Cc1c(-c2ccccc2)nc2ccc(Cl)cn12	-7	-9	0	27*	3	-17
COC(=O)c1c(N)nc(C)n1-c1ccc(OC)cc1	-2	-6	0	6	25*	-1
O=C(COC(=O)c1nc(Cl)ccc1Cl)NCc1ccc(Cl)cc1	-6	12	-1	-11	-16	5
O=C(Nc1cccnc1Cl)c1cc2ccccc2o1	-2	18	1	-9	-6	7
O=C(O)C1CCC(Cn2c(SCc3cc(=O)n4ccccc4n3)nc3ccsc3c2=O)CC1 (centres undefined)	-7	-2	1	-2	-12	6
CN(C)S(=O)(=O)N1CCC(Oc2cccc(C(=O)NC3CCCCCC3)c2)CC1	1	-6	15*	22	17	-9
COc1ccccc1Nc1nc2c(C)cccc2cc1C#N	-4	9	0	-2	-5	7
CS(=O)(=O)N1CCC(C(=O)NCc2ccc(F)cc2)CC1	-3	-3	0	-3	-7	2
CC[N+](C)(CC)CCC/C(=N/O)C(O)(c1ccccc1)c1ccccc1	-3	14	1	64*	-5	-20
CC(=O)Nc1cc(-c2ccccc2)cn2c(-c3cccc(C(C)=O)c3)cnc12	-7	15	2	3	-8	1
CCNC(=O)C(=O)NCC1OCCCN1S(=O)(=O)c1cccs1 (centres undefined)	-6	23	1	-8	-2	15
Cc1cccc(N2C(=O)c3cccc4c(N(C)CCO)ccc(c34)C2=O)c1	23*	-7	20*	11	10	-14
S=c1[nH]nc(CN2CCCCC2)n1Cc1ccccc1	-7	9	0	43*	-5	-24
